Reference: PubChem BioAssay AID686979 (National Center for Advancing Translational Sciences (NCATS), 2013)
Screen size: about 420,000 compounds; about 50,000 (12%) were called active. About 26% were inconclusive and are not listed. Only a selection was taken, and actives are over-represented in it overall. Values without a mark were called inactive. Calls come from the whole dose curve; as a rule, active = well fitted inhibition curve with a large enough effect; inconclusive = small, poorly fitted or top-dose-only effect; inactive = flat fitted curve, though single readings scatter.

Assay: qHTS for Inhibitors of human tyrosyl-DNA phosphodiesterase 1 (TDP1): qHTS in cells in presence of CPT; note: nearly all actives have a fitted effect of over 55% in size
Conditions: chicken DT40 Tdp1-/-;hTDP1 cells + 20 nM CPT, ATP luminescence, 48 h; series mostly up to 46.2 µM; activity change, negative = growth inhibition: at the top concentration
Procedure, shortened: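 Chicken DT40 Tdp1-/- cells complemented with human TDP1, 400 cells/well, exposed to compounds plus 20 nM camptothecin for at least 48 h at 37 C; viability read as ATP content by CellTiter-Glo luminescence.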
% is set by controls: 0 for no effect and ±100 for the full control effect; potency is the fitted concentration of half-maximal effect.

Row | SMILES | Potency | activity change, negative = growth inhibition
1 | Cc1nc2ccccc2nc1N/N=C/c1ccc(O)cc1O | 4.61 µM (active) | –
2 | CC(C)=CCC/C(C)=C/C(=O)O | – | -5.06%
3 | O=c1c2ccccc2nc2n1C(CSc1ccc(F)cc1)CN2 (configuration not stated) | – | 3.24%
4 | CNS(=O)(=O)c1cccc(C(=O)OCC(=O)N2c3ccccc3NC(=O)C2(C)C)c1 | – | -1.39%
5 | CC(=O)Nc1ccc(OCC(O)CN2CCN(c3ccccc3Cl)CC2)cc1 (configuration not stated) | – | -10.6%
6 | CC(=O)Nc1ccc(-c2csc(NC(=O)Nc3ccccc3)n2)cc1 | 3.66 µM (active) | –
7 | c1ccc(-c2noc(-c3cccs3)n2)nc1 | 8.2 µM (active) | –
8 | CC(=O)c1c(C)[nH]c(C(=O)OCC(=O)Nc2c(C)cccc2C)c1C | 20.6 µM (active) | –
9 | CCOC(=O)Nc1ccc2c(c1)N(C(=O)CCN1CCN(CCO)CC1)c1ccccc1CC2 | – | -0.457%
10 | Nc1cc(N2CCCCCC2)c2nonc2c1[N+](=O)[O-] | – | 3.78%
11 | OC(CN1C2=NCCCN2c2ccccc21)c1ccc(Br)cc1 (configuration not stated) | – | -29.8%
12 | CCCCn1c(N)c(N(CCC(C)C)C(=O)c2ccc([N+](=O)[O-])o2)c(=O)[nH]c1=O | – | -28.3%
13 | COC1=C/C(=C/c2c(N)n3nc(CC(=O)N4CCOCC4)sc3nc2=O)C=CC1=O | – | -0.843%
14 | CSC1=N/C(=C\C=C\c2cccs2)C(=O)S1 | 14.6 µM (active) | –
15 | COc1ccc(CNC(=O)C2CCN(C(=O)c3ccccc3)CC2)cc1 | – | -10.8%
16 | CCCCOc1ccc(-c2nnc(-c3ccco3)o2)cc1 | – | -21.4%
17 | CCCC[C@H]1COCCS(=O)(=O)N1Cc1cccc(Cl)c1 | – | 0.0482%
18 | Cc1cccc(C(=O)NNC(=O)c2cccc([N+](=O)[O-])c2)c1 | – | 6.1%
19 | Cc1ccccc1CNC(=O)C1CCCN(S(=O)(=O)N(C)c2ccc(F)cc2)C1 (configuration not stated) | 23.1 µM (active) | –
20 | C/C(=N/NC(=O)CC(=O)N/N=C(\C)c1ccc([N+](=O)[O-])cc1)c1ccc([N+](=O)[O-])cc1 | – | -0.378%
21 | O=S(=O)(c1cc(Cl)ccc1Cl)N1CCN(Cc2ccco2)CC1 | – | -18.5%
22 | COC(=O)C1(C)NC(c2ccc(F)cc2)C2C(=O)N(c3ccccc3)C(=O)C21 (configuration not stated) | – | 10%
23 | COc1ccc(CCNC(=O)C(=O)NCC2CCNCC2)cc1OC | – | 2.42%
24 | Cc1ccc(-c2nc3ccccn3c2Nc2c(C)cccc2C)o1 | 16.4 µM (active) | –
25 | CCCCCCC(O)(CCN1CCCCC1)c1ccccc1 (configuration not stated) | – | 6.69%
26 | CC(C)OC(=O)c1ccc(COc2ccc3ccc(=O)oc3c2)o1 | – | 2.4%

Row | SMILES | Potency | activity change, negative = growth inhibition
27 | O=C(Nc1ccc2c(c1)OCCO2)C1CCCC1 | – | 16.2%
28 | CCCC(=O)Nc1nc2ccc(NC(=O)c3c(F)c(F)c(OC)c(F)c3F)cc2s1 | 0.92 µM (active) | –
29 | COc1cc(/C=C/CNC[C@H]2O[C@@H](n3cnc(C(N)=O)n3)[C@H](O)[C@@H]2O)ccc1O | – | -10.3%
30 | Cc1cc(C(=O)CC#N)c(C)n1-c1c(C)n(C)n(-c2ccccc2)c1=O | – | -6.92%
31 | CCc1nnc(SCc2cccc(F)c2)nc1CC | – | -1.89%
32 | COc1ccc(O)c(/C=N/N=C/c2cccc([N+](=O)[O-])c2)c1 | – | -19.7%
33 | COc1ccc(-n2c(-c3ccc(Cl)cc3)n[nH]c2=S)c(OC)c1 | – | 9.9%
34 | CC(NC(=O)CCCC1CCCCC1)c1ccc(S(N)(=O)=O)cc1 (configuration not stated) | – | 9.33%
35 | CCN(CC)c1ccc(C2C(C(N)=O)=C(C)Nc3nc(SCc4ccccc4)nn32)cc1 (configuration not stated) | – | -2.6%
36 | O=C(Nc1ccccc1)Nc1ccc(C(F)(F)F)cn1 | – | -14.5%
37 | O=C(Nc1cccc(NC(=O)c2ccccc2[N+](=O)[O-])c1)c1ccccc1Cl | – | -11.1%
38 | Cc1nn(C)c(Oc2ccc(Cl)cc2)c1C=O | – | -2.66%
39 | CN1CN(C)c2ccc([N+](=O)[O-])c3cccc1c23 | – | 0.252%
40 | Oc1ccc(N2CCN(C(=S)NCc3ccccc3)CC2)cc1 | 11.6 µM (active) | –
41 | CC(=O)c1ccc(NC(=O)C(C)N(C)CC(=O)Nc2ccccc2Cl)cc1 (configuration not stated) | – | -5.9%
42 | Cc1c(OC(C)C(=O)N[C@@H](Cc2ccccc2)C(=O)O)ccc2c3c(c(=O)oc12)CCCC3 (some centres not stated) | – | 2.76%
43 | CC1(C(=O)NS(=O)(=O)c2cccc(OC(F)F)c2)CCN1C(=O)C1CC1 (configuration not stated) | – | 2.49%
44 | O=C(CO/N=C/c1ccccc1OC(F)F)NC1CCCC1 | – | 3.7%
45 | COc1cc2c(cc1OC)CN(C(=O)c1cc(=O)c3ccccc3o1)CC2 | 4.11 µM (active) | –
46 | O=c1cc(CSc2ncn[nH]2)[nH]c2ccc(F)cc12 | – | -18.6%
47 | CC(C)(C)c1ccc(C(=O)NCc2ccco2)cc1 | – | -21.9%
48 | C=CC1C(OC2OC(CO)C(O)C(O)C2O)OC=C(C(=O)OC)C1CC1CC(=O)CC(CC(=O)CCc2ccc(O)cc2)O1 (configuration not stated) | – | -3.31%
49 | Cc1c(C2=CCN(S(=O)(=O)c3ccc(Cl)cc3)CC2)c2ccccc2n1C | – | -25%
50 | CNC(=S)NNC(=O)c1sccc1OCc1ccccc1 | – | -5.88%
51 | O=C(NCCN1CCOCC1)/C(=C/c1ccc(F)cc1)NC(=O)c1ccccc1 | – | -3.57%
52 | CCC1CCC/C1=N\NC(=O)c1ccc(Cl)cc1 (configuration not stated) | – | 10.2%
